From PubChem BioAssay
USP28 block: inhibitors of human USP28 deubiquitinase | purified USP28, Ub-rhodamine cleavage fluorescence, 30 min | inhibition, % at 25 µM | actives 3% (n = 47,000)
USP8 inh: blocks human USP8 ubiquitin-rhodamine cleavage; purified USP8, Ub-rhodamine cleavage fluorescence, 30 min; inhibition, % at 20 µM; actives 4.2% (n = 47,000); AID 1645853
USP30 inh: human USP30 deubiquitinase inhibition; Q70CQ3; actives 5.3% (n = 47,000); inhibition, % at 25 µM; purified USP30, Ub-rhodamine cleavage fluorescence; AID 1645860
Target sequence (Q70CQ3 whole entry, looked up): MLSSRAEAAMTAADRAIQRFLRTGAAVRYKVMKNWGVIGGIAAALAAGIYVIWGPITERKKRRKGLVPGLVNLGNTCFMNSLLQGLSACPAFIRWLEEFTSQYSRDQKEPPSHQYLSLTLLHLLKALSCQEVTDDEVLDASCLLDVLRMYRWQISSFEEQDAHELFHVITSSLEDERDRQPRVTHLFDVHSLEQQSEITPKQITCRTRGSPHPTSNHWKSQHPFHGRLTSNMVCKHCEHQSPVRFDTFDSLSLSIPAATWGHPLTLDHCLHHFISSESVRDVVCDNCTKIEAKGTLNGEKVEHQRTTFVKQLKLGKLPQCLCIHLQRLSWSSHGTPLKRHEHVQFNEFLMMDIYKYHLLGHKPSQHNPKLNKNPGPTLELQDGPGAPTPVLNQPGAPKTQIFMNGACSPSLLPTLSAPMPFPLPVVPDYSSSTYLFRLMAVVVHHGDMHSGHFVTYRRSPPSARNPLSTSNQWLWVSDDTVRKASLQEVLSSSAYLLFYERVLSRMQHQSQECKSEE
USP17 block: inhibitors of human USP17 deubiquitinase | A8MUK1 | purified USP17, Ub-rhodamine cleavage fluorescence, 3 h | inhibition, % at 50 µM | actives 6.5% (n = 47,000)
* marks the source's active call; other numbers are inactive results; i = inactive; · = no result given. Compounds with a hit are over-represented: about 13% of the library has one in this group of screens. Cut-off read from the data, not from the text of the source: active = inhibition above about 30%; inactive = the rest.

SMILES | USP28 block | USP8 inh | USP30 inh | USP17 block
Cc1ccc(C)c(NS(=O)(=O)c2cc(-c3cnc(C4CC4)o3)ccc2C)c1 | -4 | 0 | -2 | 52*
Cc1ccc(NC(=O)Cn2c(Nc3ccc(F)cc3)nc(C)cc2=O)cc1 | 10 | 14 | 67* | 78*
Cc1cc(NC(=O)Cn2c(=O)n(CCc3ccccc3)c(=O)c3ccccc32)n[nH]1 | 0 | 10 | 6 | 25
CCOC(=O)c1cnc(Nc2ccc(F)c(Cl)c2)c2ccccc12 | 7 | 21 | 18 | 44*
COc1cc(C2c3[nH]c4ccccc4c3C[C@@H]3C(=O)N(Cc4ccco4)CC(=O)N23)cc(OC)c1OC (stereo partly specified) | -8 | 14 | -29 | -3
CC(C)c1ccc(NC(=O)C2C3C=CC4(O3)C2C(=O)N(CCCN2CCC(Cc3ccccc3)CC2)C4C(=O)NC2CCCCC2)cc1 (stereo unspecified) | 18 | -10 | 36* | 0
COc1ccccc1CNC(=O)C1CCCN(c2nc3c(C)cc(C)cc3s2)C1 (stereo unspecified) | -14 | -16 | 6 | -3
CCc1ccccc1NC(=O)N1CCC(c2nc3c(nnn3Cc3ccc(F)cc3)c(=O)[nH]2)CC1 | -3 | -14 | -1 | -1
Cc1ccc(C)c(CN2CCC(CNC(=O)CCc3nnc4ccc(N5CCCCC5)nn34)CC2)c1 | 33* | -60 | -34 | 3
COc1cccc(NC(=O)C(C(=O)Nc2cccc(OC)c2)c2ccccc2)c1 | 11 | 20 | 14 | 14
Cc1ccc(CNC(=O)C2CCCN(c3cnc4nccnc4c3)C2)cc1 (stereo unspecified) | -248 | -180 | i | -138
CC(C)c1cc(NC2CCCC2)n2nc(-c3cccnc3)nc2n1 | -12 | -3 | -1 | -22
O=C(Nc1nccs1)C1c2ccccc2C(=O)N(Cc2ccccc2)C12CCCC2 (stereo unspecified) | 1 | 69* | 15 | 7
COC(=O)CCSc1nc2cc(OC)c(OC)cc2c(=N)n1Cc1cccc(C(F)(F)F)c1 | -31 | -5 | -27 | -13
Cc1cccc(C(=O)N2CCc3cc(-c4nc(NC(=O)CNc5ccccc5)sc4C)ccc32)c1 | 17 | 57* | 20 | 60*
Cc1nn(C)c(NC(=O)Nc2ccccc2F)c1C1=CCCCC1 | 5 | 2 | 34* | 24
Cc1cccc(CN2C[C@@H]3[C@@H](C(=O)NC(C)C)CCS(=O)(=O)[C@@H]3C2)c1 | 14 | -7 | 12 | 6
O=C(Nc1nc2c(s1)CCCC2)c1cccc(Cl)c1Cl | 38* | 15 | -2 | 16
COc1cc(C(=O)Nc2ccc3c(c2)OCCO3)ccc1OCC(=O)Nc1ccc(F)cc1 | 14 | -6 | -10 | 36*
CC(=O)Nc1ccc(S(=O)(=O)N2CCN=C2N2CCCCC2)cc1 | -3 | -1 | -23 | -6
Cc1ccc2c(c1)N(Cc1nc(-c3ccc(F)cc3)no1)C(=O)CO2 | 51* | -8 | -25 | -12
CCc1cccc(NC(=O)c2nc3ccccc3n(C)c2=O)c1 | 48* | 4 | 86* | 58*
CCCCCCCCCCCCCCCCCC(=O)N[C@@H]1C[C@@H](O)[C@@H](O)NC(=O)[C@@H]2[C@@H](O)[C@@H](C)CN2C(=O)[C@H]([C@@H](C)O)NC(=O)[C@H]([C@H](O)[C@@H](O)c2ccc(O)cc2)NC(=O)[C@@H]2C[C@@H](O)CN2C(=O)[C@H]([C@@H](C)O)NC1=O | 38* | 15 | 49* | 20
CCCC(=O)NC1(c2nc(-c3cccnc3)no2)CCCCC1 | 18 | -1 | 20 | 14
COc1ccccc1C(=O)NCc1nc2ccccc2n1Cc1cc(C)ccc1C | -7 | -3 | 71* | 67*
SMILES | USP28 block | USP8 inh | USP30 inh | USP17 block
CCCCNC(=O)C1Sc2nnc(-c3ccccc3)n2NC1c1ccccc1 (stereo unspecified) | 6 | 6 | 50* | 1
CSc1cccc(NC(=O)c2cnn(-c3ccccn3)c2C(C)C)c1 | 12 | 11 | 7 | 4
Cn1c(=O)n(CC(=O)OCc2ccccc2)c(=O)c2c1nc1oc(C(C)(C)C)cn12 | -12 | -1 | -24 | -7
CC(C)(C)c1nc(SCc2nc(N)nc(Nc3ccccc3)n2)n[nH]1 | -14 | -2 | -20 | -22
CC(OC(=O)c1cc(=O)[nH]c2ccccc12)C(=O)Nc1ccc(F)cc1Cl (stereo unspecified) | 19 | 18 | 12 | 45*
Cc1ccc(-c2cc(C(F)F)n3ncc(C(=O)Nc4ccc5c(c4)OCO5)c3n2)cc1 | 10 | 47* | 11 | 22
Cc1ccn(-c2ccc(NC(=O)c3ccccc3Sc3ccccc3C#N)cc2)n1 | 38* | 12 | 35* | 50*
CCn1c(NC(=O)c2cccs2)c(-c2ccccc2)c(=O)c2ccccc21 | 0 | -8 | -10 | 1
CC(=O)Nc1ccc(NC(=O)c2ccc3c(c2)CC(c2ccccc2)OC3=O)cc1 (stereo unspecified) | 0 | 34* | 22 | 21
CO[C@H]1C[C@@H]2CC[C@@H](C)[C@@](O)(O2)C(=O)C(=O)N2CCCC[C@H]2C(=O)O[C@@H]([C@H](C)C[C@@H]2CC[C@@H](O)[C@H](OC)C2)CC(=O)[C@H](C)/C=C(\C)[C@@H](O)CC(=O)[C@H](C)C[C@H](C)/C=C/C=C/C=C/1C | 0 | 17 | -2 | 8
O=C(c1ccc(-c2ccccc2)cc1)c1cc2cc([N+](=O)[O-])ccc2o1 | -18 | -16 | -25 | 6
Cc1nc(CNC(=O)[C@H]2CCCN2C(=O)c2ccc(F)cc2)cs1 | -14 | 1 | 4 | -4
N#Cc1ccccc1OCC(=O)NC1CCCc2ccccc21 (stereo unspecified) | -9 | -177 | 1 | -9
CC(=O)Nc1ccc(N2C(=O)c3cc(-c4ccco4)nn3CC2(C)C(=O)NCc2ccc(F)cc2)cc1 (stereo unspecified) | 7 | 39* | -90 | -20
COC[C@H]1CCCN1C(=O)CC[C@H]1CNC(=O)[C@@H]2[C@@H](CCN2C(C)C)N1C | 28 | 41* | 2 | -42
O=C(NC1CCN(Cc2ccccc2)CC1)c1cc(-c2cccnc2)n[nH]1 | · | 1 | · | -5
Cc1ccc(NC(=O)C2CCC(=O)N2S(=O)(=O)c2ccccc2)cc1 (stereo unspecified) | 2 | -22 | -4 | 0
Cc1c(C)n(Cc2ccccc2)c2ncnc(NCc3ccco3)c12 | 17 | -30 | -36 | -18
O=C(CN1C(=O)C2CCCC2=Nc2ccccc21)Nc1cccc(F)c1 (stereo unspecified) | -12 | -9 | -12 | 15
O=C(NCCc1c[nH]c2ccccc12)C(=O)Nc1ccccc1C(=O)N1CCCC1 | -9 | -26 | -45 | -21
COc1ccccc1NC(=O)NCCc1cn(C)c2ncccc12 | 37* | 13 | 0 | -2
Cc1ccc(-c2cc(C(=O)NC(C)C)nn2C2CCS(=O)(=O)C2)cc1 (stereo unspecified) | -6 | 0 | -4 | 5
COc1ccccc1N(C)S(=O)(=O)c1ccc(C(=O)NCCc2ccc(F)cc2)cc1 | -5 | -1 | 4 | -3
COc1cccc(C(=O)Nc2cccc(-c3nc4cnccc4o3)c2)c1 | · | 7 | · | 55*
O=C(COc1ccc(-n2cnnn2)cc1)Nc1ccc(F)c(Cl)c1 | 17 | 17 | 28 | 42*
Cc1cccc(S(=O)(=O)Nc2cccn3nc(C)nc23)c1 | -14 | 4 | -10 | -2
CC1CCN(c2nc(F)c3c(c2F)S(=O)(=O)CCN3Cc2ccccc2)CC1 | 6 | 92* | -10 | 48*
CCN(Cc1ccccc1)S(=O)(=O)c1ccc(C(=O)Nc2ccc3c(c2)OCCO3)cc1 | 60* | 22 | 40* | 10
CCCCC(CC)CNC(=O)CCC(=O)NCc1ccc(C)o1 (stereo unspecified) | -4 | -8 | -7 | -7
COc1ccc(S(=O)(=O)N2CCCC2)cc1C(=O)NCc1ccc2c(c1)OCO2 | 35* | 4 | 25 | 5
